In PubChem BioAssay (EPA / NIEHS) one finds outcome data, which are given here for 22 compounds.

Results filed as inconclusive are left out. The source made the active and inactive calls. How the source made its calls, unless noted: active means hit-call score of the fitted dose curve at least 0.9, where 1 is the maximum; inactive means score below 0.9.

The first experiment is described as follows: CCTE_Harrill_HTTr_Apoptosis_MCF7: CCTE's 6-hour Apoptosis Assessment for the High-Throughput Transcriptomics (HTTr) Platform, in MCF-7 cells cultured in DMEM + 10% fetal bovine serum, Harrill Lab (AID 2284011). The method, boiled down:
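Apoptosis in MCF-7 cells grown in DMEM with 10% fetal bovine serum was scored after a six hour exposure by high content imaging of caspase-3/7 activation (CellEvent Caspase 3/7 Green), with DMSO serving as negative control and baseline.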
On to `COCCOCCOC`, for which the result was inactive.
Regarding `COc1ccc2c(c1)c(CC(=O)O)c(C)n2C(=O)c1ccc(Cl)cc1`, the outcome was inactive.
With `COc1ccc(C)cc1N`, the result was inactive.
In the case of `COc1cc(C=O)ccc1O`, the result was inactive.
Take `Cc1ccc(C)c(C)c1`: the outcome was inactive.
For the compound `Cc1nc(-c2ccc3c(c2)CCN(CCC2CCC(NC(=O)/C=C/c4ccc(F)cc4)CC2)CC3)no1` (stereo not given), the result was inactive.
For the compound `O=C(O)Cc1ccccc1Nc1c(Cl)cccc1Cl`, the result was inactive.
Turning to `COc1ccc(S(=O)(=O)N2C(=O)[C@@](c3ccccc3OC)(N3C[C@H](O)C[C@H]3C(=O)N(C)C)c3cc(Cl)ccc32)c(OC)c1`, the outcome was inactive.
For `CC(C)(C)c1cc(O)c(C(C)(C)C)cc1O`, the outcome was inactive.
In the case of `Cc1cccc(C)c1O`, the outcome was inactive.
In the case of `Cc1cc(NC(=O)C(=O)O)cc(C)c1Oc1ccc(O)c2c1CCC2`, the outcome was inactive.

The nature of a further experiment: CCTE_Harrill_HTTr_CellCount_MCF7: CCTE's Cell Proliferation Assessment for the High-Throughput Transcriptomics (HTTr) Platform, Harrill Lab (AID 2284012; active means hit-call score of the fitted dose curve at least 0.9, where 1 is the maximum;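 further: count of Hoechst-stained nuclei per well by high-content imaging in MCF-7 cells; cells exposed to compound for six hours; intended direction is loss of nuclei count meaning fewer cells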). The method, boiled down:
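Chemicals in eight-point dilution series are added to MCF-7 cells for six hours, nuclei are stained with Hoechst and imaged, and per-well nuclei counts are fitted in both directions relative to DMSO controls.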
For `COc1cc(/C=C/C(=O)CC(=O)/C=C/c2ccc(O)c(OC)c2)ccc1O`, the result was inactive.
As to `COCCOCCOC`, the outcome was inactive.
On to `COc1ccc2c(c1)c(CC(=O)O)c(C)n2C(=O)c1ccc(Cl)cc1`, for which the call was inactive.
With `COc1ccc(C)cc1N`, the result was inactive.
For the compound `COc1cc(S(=O)(=O)O)c(C)cc1N=Nc1c(O)ccc2cc(S(=O)(=O)O)ccc12`, the compound was called inactive.
Take `COc1cc(C=O)ccc1O`: the compound was classed as inactive.
On the same count and under the same terms, the entry for `Cc1cccc([N+](=O)[O-])c1C` is “inactive”; for `Cc1nc(-c2ccc3c(c2)CCN(CCC2CCC(NC(=O)/C=C/c4ccc(F)cc4)CC2)CC3)no1` (stereo not given) it is “inactive”; for `O=C(O)Cc1ccccc1Nc1c(Cl)cccc1Cl` it is “inactive”.
The same measure, in the same setting: the entry for `CN[C@H]1CC[C@@H](c2ccc(Cl)c(Cl)c2)c2ccc(S(N)(=O)=O)cc21` is “inactive”; for `Cc1cccc(C)c1O` it is “inactive”.
Still for that read-out and setting: the entry for `CCCCCCCCCCC` is “inactive”; for `Cc1ccc(C)c(O)c1C` it is “inactive”.
On to `CNC(=O)[C@H]1O[C@@H](n2cnc3c(NCc4cc(Cl)ccc4OCc4cc(C)no4)ncnc32)[C@H](O)[C@@H]1N`, for which the outcome was inactive.
On the same count and under the same terms, the entry for `Cc1c(C(=O)O)c(O)cc2c1C(=O)c1c(O)c([C@@H]3O[C@H](CO)[C@@H](O)[C@H](O)[C@H]3O)c(O)c(O)c1C2=O` is “inactive”; for `C=CCOC(=O)c1ccccc1C(=O)OCC=C` it is “inactive”.
Still for that read-out and setting: the entry for `CCCCC(CC)COC(=O)CC(C(=O)OCC(CC)CCCC)S(=O)(=O)O` (stereo not given) is “inactive”.

A further experiment in a line: CCTE_Shafer_MEA_acute_burst_number: CCTE's Neural Acute Assay for Single-Electrode Bursts, Shafer Lab (AID 2284013). In short, it runs like this: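 Primary rat cortical neurons on 16-electrode MEA wells, treated on DIV 13 or 15 with compound at 0.03-40 uM. Single-electrode burst count from 40-min recordings at 37 C before and after exposure; percent change from baseline per well, DMSO negative control.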
For the compound `COc1ccc2c(c1)c(CC(=O)O)c(C)n2C(=O)c1ccc(Cl)cc1`, the compound was classed as inactive.
On to `CC(=O)Oc1ccccc1C(=O)O`, for which the call was inactive.
On the same count and under the same terms, the entry for `COc1ccc(S(=O)(=O)N2C(=O)[C@@](c3ccccc3OC)(N3C[C@H](O)C[C@H]3C(=O)N(C)C)c3cc(Cl)ccc32)c(OC)c1` is “inactive”; for `CC(C)(C)c1cc(O)c(C(C)(C)C)cc1O` it is “inactive”; for `CN[C@H]1CC[C@@H](c2ccc(Cl)c(Cl)c2)c2ccc(S(N)(=O)=O)cc21` it is “inactive”.
On the same count and under the same terms, under `Cc1ccc(C)c(O)c1C` stands “inactive”.
Still for that read-out and setting: under `C=CCOC(=O)c1ccccc1C(=O)OCC=C` stands “inactive”.
